Sampled rows, rich in hits. Any-hit rate of the full collection: about 27%.
Cav32 inh: human Cav3.2 channel inhibition, primary screen; B-score at 10 µM; hit rate 4% among 100,000; AID 449739; Cav3.2-expressing cells, Fluo-4 calcium fluorescence FDSS; active compounds read low;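 active = single-dose well whose peak fluorescence ratio is a statistical outlier from its plate by either plate-standardised score or position-corrected B-score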
CYP2C19 act: activators of human cytochrome P450 2C19 | P33261 | recombinant CYP2C19, luciferin-H EGE luminescence; active compounds read high; 0 = fully inhibited enzyme, 1 = untreated enzyme | activation factor at 5 µM | 96,000 tested, under 10 active;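 active = activation factor of at least 2 at 5 µM in the primary screen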;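 also: 0 = wells with 2.5 mM tranylcypromine and 1 = vehicle-only wells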
CYP2C19 inh: inhibitors of human CYP2C19. P33261. CYP2C19 Supersomes, luciferin-H EGE luminescence, 30 min. inhibition, % at 5 µM. hit rate 21% among 96,000;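 active = CYP2C19 inhibition above a set limit at 5 µM in the primary screen, cut at about 50% in these data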;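 also: plate controls were negative control wells for no effect and 2.5 mM tranylcypromine positive control for full effect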
CYP2C9 activ: activators of human CYP2C9; activation factor at 5 µM; hit rate 1.4% among 96,000; P11712; recombinant CYP2C9, luciferin-H conversion, luminescence; active compounds read high; factor 1 = untreated enzyme, 0 = blocked;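 active = activation factor of 2 or more for CYP2C9 at a 5 µM dose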;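 also: 0 = sulfaphenazole-blocked wells and 1 = vehicle-only wells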
Target sequence (P11712 whole entry, looked up): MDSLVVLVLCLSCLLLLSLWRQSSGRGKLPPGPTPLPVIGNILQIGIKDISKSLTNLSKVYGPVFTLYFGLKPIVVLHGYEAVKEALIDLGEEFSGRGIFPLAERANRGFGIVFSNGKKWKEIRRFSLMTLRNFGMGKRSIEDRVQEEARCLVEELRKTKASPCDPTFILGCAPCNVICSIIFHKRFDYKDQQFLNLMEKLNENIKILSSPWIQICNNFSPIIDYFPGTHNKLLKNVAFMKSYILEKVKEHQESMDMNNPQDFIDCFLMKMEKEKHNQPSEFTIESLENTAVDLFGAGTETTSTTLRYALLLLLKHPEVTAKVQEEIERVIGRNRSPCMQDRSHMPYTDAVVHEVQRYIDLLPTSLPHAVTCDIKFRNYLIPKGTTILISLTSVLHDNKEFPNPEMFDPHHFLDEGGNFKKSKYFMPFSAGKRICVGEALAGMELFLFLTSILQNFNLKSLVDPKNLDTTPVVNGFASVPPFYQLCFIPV
CYP2C9 inhib: blocks human cytochrome P450 2C9 | CYP2C9 Supersomes, luciferin-H conversion, luminescence | hit rate 20% among 96,000 | inhibition, % at 5 µM | P11712;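 active = blocking of liver enzyme CYP2C9 beyond about 50% at 5 µM, limit read from the data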
* = called active by the depositor.

Screening Fc1ccc(C(c2nnnn2Cc2cccs2)N2CCN(C3CCCCC3)CC2)cc1 (stereo not drawn) returned Cav32 inh -0.809, CYP2C19 act 0.1, CYP2C19 inh 86.0*, CYP2C9 activ 0.9 and CYP2C9 inhib 8.9.
For O=c1c2c3c(sc2ncn1/N=C/c1ccccc1)CCCC3 the results were Cav32 inh -1.17.
CCCN(CCC)C(=O)Cn1c(=O)n(CCCCC(=O)NCc2ccco2)c(=O)c2ccccc21 was read as CYP2C19 act 0.7, CYP2C19 inh 30.2, CYP2C9 activ 0.3 and CYP2C9 inhib 69.4*.
For CN(C(=O)C1CCOC1)c1nnc(-c2ccncc2)s1 (stereo not drawn) the results were Cav32 inh -0.785, CYP2C19 act 0, CYP2C19 inh 98.3*, CYP2C9 activ 0.8 and CYP2C9 inhib 24.2.
`COc1ccc(-c2cc(-c3ccc(OC)c(OC)c3)n[nH]2)c(O)c1` gave Cav32 inh -0.0438, CYP2C19 act 1, CYP2C19 inh -1.9, CYP2C9 activ 1.2 and CYP2C9 inhib -23.0.
`Cc1nn2c(c1-c1ccc(Cl)cc1)N=C(c1ccco1)CC2c1ccccc1` (stereo not drawn) gave Cav32 inh -2.76, CYP2C19 act 0.8, CYP2C19 inh 24.9, CYP2C9 activ 0.3 and CYP2C9 inhib 72.6*.
`COc1ccc(C2(CNC(=O)CCC(=O)O)CCCC2)cc1OC` gave Cav32 inh 0.478, CYP2C19 act 0.9, CYP2C19 inh 14.7, CYP2C9 activ 1.1 and CYP2C9 inhib -7.3.
`Cc1cc(Cl)c(S(=O)(=O)NCc2ccncc2)cc1OCC(N)=O` gave Cav32 inh -0.25, CYP2C19 act 0.6, CYP2C19 inh 44.8, CYP2C9 activ 0.8 and CYP2C9 inhib 15.9.
`CCn1c(SCC(=O)Nc2ccc(C(=O)OC)cc2)nc2cccnc21` gave Cav32 inh -0.27.
`CC(=O)Nc1ccc(NC(=O)CC2Nc3cccc4cccc(c34)NC2=O)cc1` (stereo not drawn) gave CYP2C19 act 1, CYP2C19 inh 0.4, CYP2C9 activ 0.4 and CYP2C9 inhib 62.6*.
`CC(=O)Nc1ccc(SCC(=O)c2cc(C)n(C)c2C)cc1` gave Cav32 inh 0.252, CYP2C19 act 0.2, CYP2C19 inh 79.1*, CYP2C9 activ 0.6 and CYP2C9 inhib 41.0.
For Cc1ccc(NC(=O)Cn2c(=O)oc3cc(S(=O)(=O)N4CCC(C)CC4)ccc32)cc1C the results were Cav32 inh -5.87*, CYP2C19 act 1, CYP2C19 inh 4.7, CYP2C9 activ 0.3 and CYP2C9 inhib 67.3*.
For O=C(Nn1nnnc1Nc1ccccc1)C12CC3CC(CC(C3)C1)C2 the results were Cav32 inh -2.26, CYP2C19 act 0.3, CYP2C19 inh 71.3*, CYP2C9 activ 0.7 and CYP2C9 inhib 33.0.
`Cc1ccc(-n2c(SCc3cn4ccsc4n3)nc3ccccc3c2=O)cc1` gave Cav32 inh -0.94, CYP2C19 act 0.8, CYP2C19 inh 19.3, CYP2C9 activ 0.7 and CYP2C9 inhib 33.4.
`CCN(CC)c1nc(N2CCOCC2)c(C#N)c2c1CN(C)CC2` gave Cav32 inh 0.501, CYP2C19 act 0.8, CYP2C19 inh 21.3, CYP2C9 activ 0.4 and CYP2C9 inhib 55.6*.
`Cc1ccc(C)c(C(=O)NCc2ccncc2)c1` gave Cav32 inh 0.403, CYP2C19 act 0.5, CYP2C19 inh 45.6, CYP2C9 activ 0.5 and CYP2C9 inhib 53.7*.
CCOC(=O)c1cnn(-c2ccccc2)c1-n1cccc1C(=O)C(=O)Nc1ccc(OC)cc1 was read as Cav32 inh -3.35, CYP2C19 act 0.7, CYP2C19 inh 29.7, CYP2C9 activ 0.2 and CYP2C9 inhib 79.8*.
`CC(=O)c1cccc(N(CC(=O)O)S(C)(=O)=O)c1` gave Cav32 inh 0.0284, CYP2C19 act 1.1, CYP2C19 inh -6.5, CYP2C9 activ 1.1 and CYP2C9 inhib -9.1.
Screening CCOC(=O)c1ccccc1NC(=O)Cn1c(-c2nonc2N)nc2ccccc21 returned Cav32 inh -4.43, CYP2C19 act 0.2, CYP2C19 inh 75.9*, CYP2C9 activ 0.1 and CYP2C9 inhib 92.1*.
Cc1ccc(CC(=O)N2CCOCC2)cc1 was read as Cav32 inh 0.129, CYP2C19 act 0.7, CYP2C19 inh 30.1, CYP2C9 activ 1.1 and CYP2C9 inhib -5.6.
`CC(C)CCN1C(=O)c2ccc(C(=O)NCC3CCCO3)cc2C1=O` (stereo not drawn) gave Cav32 inh -0.179, CYP2C19 act 0.2, CYP2C19 inh 79.3*, CYP2C9 activ 0.2 and CYP2C9 inhib 80.7*.
For O=C(NC1c2ccccc2-c2ccccc21)N1CCOCC1 the results were Cav32 inh 0.208, CYP2C19 act 0.9, CYP2C19 inh 10.2, CYP2C9 activ 1.1 and CYP2C9 inhib -7.8.
COc1cc2cc(C(c3nnnn3C(C)(C)C)N3CCC(C)CC3)c(=O)[nH]c2cc1OC (stereo not drawn) was read as Cav32 inh 0.188, CYP2C19 act 0.8, CYP2C19 inh 15.4, CYP2C9 activ 0.7 and CYP2C9 inhib 32.7.
For CCOC(=O)c1cccc(NS(=O)(=O)c2cnc[nH]2)c1 the results were Cav32 inh 0.368, CYP2C19 act 0.7, CYP2C19 inh 25.5, CYP2C9 activ 0.3 and CYP2C9 inhib 73.7*.
`COc1ccc(CNc2nc(NCc3ccc(OC)cc3)n(C(C)=O)n2)cc1` gave Cav32 inh 0.016, CYP2C19 act 1.1, CYP2C19 inh -6.4, CYP2C9 activ 0.8 and CYP2C9 inhib 15.4.
`O=C(c1ccc(CN2CCOCC2)cc1)N1CCN(c2ccccc2)CC1` gave Cav32 inh 1.01.
For COc1ccc(OC)c(NS(=O)(=O)c2ccc(SC)cc2)c1 the results were Cav32 inh -3.21.
`COc1cccc(OCCOc2c(OC)cccc2OC)c1` gave Cav32 inh 0.309, CYP2C19 act 0, CYP2C19 inh 95.3*, CYP2C9 activ 1.8 and CYP2C9 inhib -81.7.
Screening COc1ccc(OC)c(N(CC(=O)NCc2ccccn2)S(C)(=O)=O)c1 returned Cav32 inh 0.0666, CYP2C19 act 1, CYP2C19 inh 0.9, CYP2C9 activ 1 and CYP2C9 inhib 4.9.
Cc1noc(C)c1CSc1ccccc1C(=O)Nc1nccs1 was read as Cav32 inh -0.00247, CYP2C19 act 0.2, CYP2C19 inh 76.1*, CYP2C9 activ 0.7 and CYP2C9 inhib 31.9.
`CCC(C)n1c(SCC(=O)NCc2ccco2)nnc1-c1cccc(S(=O)(=O)N2CCOCC2)c1` (stereo not drawn) gave Cav32 inh 0.198, CYP2C19 act 1.1, CYP2C19 inh -5.9, CYP2C9 activ 0.8 and CYP2C9 inhib 19.5.
For COc1ccc(NC(=O)NC(C)c2ccncc2)cc1OC (stereo not drawn) the results were Cav32 inh 1.37, CYP2C19 act 0.8, CYP2C19 inh 20.8, CYP2C9 activ 0.4 and CYP2C9 inhib 59.5*.

High-throughput results (PubChem)
